In the library only some 7.5% were active in any assay of this set; here they are far more common.
NPC1 prom act – NPC1 promoter activation; Huh7 NPC1 promoter luciferase reporter, 24 h; Potency, µM (series often up to 9.22 µM), hits mostly activators; 320,000 tested, 2.4% active; note: nearly all actives have a fitted effect of over 60% in size
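In 1536-well qHTS, Huh7 cells harboring an NPC1 promoter–luciferase construct received compound for 24 h; activation was quantified by luminescence following luciferase reagent addition.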
FLuc modulator – firefly luciferase modulation, counter-screen for miR-21 project; P08659; 360,000 tested, 6.9% active; purified FLuc, Km substrates, luminescence inhibition; Potency, µM (top dose mostly 57.5 µM), actives largely listed as inhibitors; note: nearly all actives have a fitted effect of over 55% in size
Target sequence (P08659 whole entry, looked up): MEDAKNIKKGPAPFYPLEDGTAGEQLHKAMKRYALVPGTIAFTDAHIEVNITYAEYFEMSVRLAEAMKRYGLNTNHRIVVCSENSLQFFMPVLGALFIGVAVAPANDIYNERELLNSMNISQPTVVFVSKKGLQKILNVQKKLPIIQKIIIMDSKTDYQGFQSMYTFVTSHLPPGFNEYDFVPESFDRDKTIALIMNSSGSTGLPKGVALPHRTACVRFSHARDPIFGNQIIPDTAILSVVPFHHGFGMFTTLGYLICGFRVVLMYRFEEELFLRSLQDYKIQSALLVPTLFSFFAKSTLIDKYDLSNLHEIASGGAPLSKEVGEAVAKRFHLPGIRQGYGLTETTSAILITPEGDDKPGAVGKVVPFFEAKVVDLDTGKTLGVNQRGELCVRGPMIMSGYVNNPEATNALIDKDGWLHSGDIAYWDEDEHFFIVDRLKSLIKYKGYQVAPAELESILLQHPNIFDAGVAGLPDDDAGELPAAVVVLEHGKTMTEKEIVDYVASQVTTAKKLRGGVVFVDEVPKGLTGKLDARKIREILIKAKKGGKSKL
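Biochemical qHTS of compounds, final roughly 60 µM downward over six points, against 10 nM purified firefly luciferase using Km concentrations of substrates (10 uM D-luciferin, 10 uM ATP) in Tris acetate pH 7.5 buffer; luminescence output.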
Rab9 prom act – activators of Rab9 promoter; AID 485297; 320,000 tested, 2.8% active; Huh7 Rab9 promoter-luciferase reporter, luminescence, 24 h; Potency, µM (doses to about 9.22 µM), hits mostly activators; note: nearly all actives have a fitted effect of over 60% in size
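Cell-based reporter: Huh7 stable for Rab9 promoter-driven luciferase, plated in reduced-serum medium with 10% FBS at 1500 cells/well, compound-treated 24 h at 37 °C, luminescence read after 10 min reagent.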
ELG1 genotox – induces genotoxicity in HEK293T cells with luciferase-tagged ELG1; HEK293T ELG1-luciferase reporter, luminescence, 16 h; Potency, µM (titrated, usually from 46 µM), most hits filed as activators; 330,000 tested, 1.3% active; note: nearly all actives have a fitted effect of over 60% in size
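Genotoxicity was scored as increased ELG1-luciferase reporter signal, measured by ONE-Glo luminescence (30 min, room temperature). Compound or vehicle exposure of the HEK293T reporter cells lasted 16 hr at 37°C.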
SMN2 splice up – SMN2 splice variant enhancement; Potency, µM (highest dose often 46.1 µM), most hits filed as activators; HEK293 SMN2-luciferase splicing reporter, luminescence, 30-36 h; 210,000 tested, 2.8% active; note: nearly all actives have a fitted effect of over 55% in size
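HEK293 cells carry an SMN2 […]–luciferase reporter in which exon 7 inclusion puts luciferase in frame. Cells were plated 10-12 h before compound addition, then incubated 30-36 h at 37C. ONE-Glo luminescence was read; sodium butyrate at 4.5 mM final served as control.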
Numbers stand for hits; i = inactive; ? = inconclusive; nt = not tested or not shown; [ ] = dose if it differs, or a comment. Calls come from the whole dose curve; as a rule, active = well fitted curve in the direction sought with a large enough effect; inconclusive = small, poorly fitted or top-dose-only effect, or another doubt; inactive = no such curve, though single readings can be large; an effect the other way counts as inactive or inconclusive.

SMILES	NPC1 prom act	FLuc modulator	Rab9 prom act	ELG1 genotox	SMN2 splice up
COc1ccccc1NC(=O)Nc1nnc(-c2ccco2)s1	i	i	i	i	i
COc1ccc(-c2ocnc2C(=O)N2CCN(C(=O)C(c3ccccc3)c3ccccc3)CC2)cc1	i	i	i	i	nt
O=C(/C=C/c1cccc(F)c1)Nc1nccs1	2µM	9.5µM	1.8µM	?	11µM
C=C1C(c2ccc(C)cc2)=CCc2cc(C)cc(C)c21	nt	nt	nt	nt	14µM
CC(CC(=O)Nc1ccc2c(c1)OCO2)c1ccccc1 (configuration not stated)	i	?	?	i	nt
CN(C)/C=C(\C#N)C(=O)N/N=C/c1ccccc1	i	?	2.2µM	i	?
O=C(CCC1CCCC1)Nc1cc(Cl)ccc1N1CCOCC1	i	i	i	i	nt
CCc1ccc(NC(=O)CSc2nc(NS(=O)(=O)c3ccccc3)cc(=O)[nH]2)cc1	i	i	i	i	i
COc1ccc(-c2nc3c4ccccc4ccn3c2C=O)cc1	i	i	i	i	i
Cc1ccc(-c2n[nH]c(=O)c3ccccc23)cc1S(=O)(=O)Nc1ccccc1	i	i	i	i	nt
COc1ccc(-c2cc(C(=O)NCCc3ccc(OC)c(OC)c3)c3ccccc3n2)cc1	nt	6.7µM	nt	nt	i
CCC(C(=O)N1CCN(c2ccccc2F)CC1)n1nc(C)c2sc3ccccc3c2c1=O (configuration not stated)	nt	15µM	nt	nt	nt
N#Cc1nc(-c2ccccc2F)oc1NCCc1ccccc1	i	27µM	i	i	i
Cc1ccc2oc(C(=O)NCCC3CCCCO3)c(C)c2c1 (configuration not stated)	0.562µM	2.69µM	0.447µM	3.66µM	nt
Cc1cc(NC(=O)c2cnccn2)no1	i	i	i	i	i
O=C(CCn1c2c(c3ccccc31)CCCC2)NNC(=O)c1ccccc1C(=O)O	i	26.9µM	i	i	nt
Cc1ccnc(NC(=O)c2sc3ccccc3c2Cl)c1	0.1µM	0.12µM	0.316µM	0.92µM	3.16µM
Cc1cc(C)nc(SCc2ccc(C(=O)N/N=C/c3ccccc3C(=O)O)cc2)n1	i	?	i	i	i
Cc1cc(-c2ccc(N=Nc3c(S(=O)(=O)O)cc4cc(S(=O)(=O)O)cc(N)c4c3O)c(C)c2)ccc1N=Nc1c(S(=O)(=O)O)cc2cc(S(=O)(=O)O)cc(N)c2c1O	i	21.3µM	i	i	nt
O=C1c2ccccc2S(=O)(=O)N1CC1CC(c2ccccc2Cl)=NO1 (configuration not stated)	3.2µM	2.7µM	3.2µM	12µM	4µM
CC(C)Oc1ccc(C(=O)NCc2cccs2)cc1	i	13.5µM	?	?	i
Cc1ccc(C)c(NC(=S)c2ccc3ccccc3n2)c1	?	5.4µM	3.2µM	?	11µM
Cc1ccc(C(=O)/C=C/c2ccccc2[N+](=O)[O-])cc1	i	8.5µM	?	?	i
Cc1ccc(C(=O)Nc2ccc3ccccc3c2)cc1	0.1µM	0.076µM	0.22µM	0.29µM	nt
CC(=O)N(C(C)=O)c1cccc2c(N(C(C)=O)C(C)=O)cccc12	i	i	i	i	i
SMILES	NPC1 prom act	FLuc modulator	Rab9 prom act	ELG1 genotox	SMN2 splice up
O=C(CCCc1cccs1)Nc1nc2c(s1)CCCC2	?	24µM	?	?	16µM
O=C(NCCc1ccccc1)/C(=C\c1ccc([N+](=O)[O-])cc1)NC(=O)c1ccc(Br)cc1	i	i	i	i	i
O=C(N/N=C/c1ccc(OC(F)F)cc1)C1=COCCO1	3.2µM	8.5µM	2µM	?	11µM
CC(C)c1nc2cc3ccccc3cc2[nH]1	i	19µM	i	i	i
CCc1cc(C(=O)Nc2ccc(C)cc2Br)cs1	i	5.4µM	?	?	16µM
COc1ccc(N2CCN(C(=O)CSc3nnc4c(C)cc5ccc(C)c(C)c5n34)CC2)cc1	i	i	i	i	i
CCOC(=O)Cn1cnc2c(sc3nc(C)cc(C)c32)c1=O	?	12µM	?	?	nt
Cn1cc(Br)c(C(=O)N/N=C/c2cccc(OC3CSC3)c2)n1	i	19µM	i	i	i
CC(=O)Nc1cccc(Oc2ccc3c(c2)C(=O)NC3=O)c1	i	10.7µM	i	?	nt
COc1cc(NC(=O)Cn2cnc(S(=O)(=O)N3CCc4ccccc43)c2)cc(OC)c1OC	i	i	i	i[9.26 µM]	nt
Cc1ccc(C(=O)c2sc3nc4c(cc3c2N)CCC4)cc1	1.8µM	?	2.2µM	?	7.9µM
CSCCC1NC(=O)N(CC(=O)Nc2ccc(Cl)c(S(=O)(=O)N3CCOCC3)c2)C1=O (configuration not stated)	nt	nt	nt	i	nt
CC1Cc2ccccc2N1C(=O)CSC1=NCCS1 (configuration not stated)	i	?	i	i	i
CC(C)(C)c1ccc(NC(=O)COc2ccc(-n3ccnc3)cc2)cc1	i	15.1µM	i	i	nt
CC(C)=CC(=O)Nc1ccc2c(c1)OCO2	nt	11µM	nt	nt	11µM
CCC(C(=O)NCc1ccccc1)n1nc(C)c2sc3ccccc3c2c1=O (configuration not stated)	nt	i	nt	nt	nt
Cc1ccc2nc3c(cc2c1)c(NC(=O)C1CCCO1)nn3CC(C)C (configuration not stated)	i	i	i	i	i
Cc1cccc(C(=O)N=c2sccn2C)c1[N+](=O)[O-]	2.82µM	15.1µM	?	10.3µM	nt
COc1cc2cc(C(=O)Nc3ccc4c(c3)OCCO4)[nH]c2cc1OC	i	12µM	i	?	nt
Oc1ccc(C=Nc2ccc(N3CCOCC3)cc2)c(O)c1	i	17µM	i	i	i
Cc1c(-c2nc(-c3ccccc3)no2)nnn1-c1cccc(C(F)(F)F)c1	nt	i	nt	nt	nt
CCCc1nn2c(=O)cc(O)nc2s1	i	i	i	i	i
O=C(CCC(=O)OCC(=O)c1ccc(Cl)cc1)Nc1ccc(Oc2ccccc2)cc1	nt	i	nt	nt	i
COc1cc2c(C(=O)Nc3ccccc3F)cn(C)c(=O)c2cc1OC	i	i	i	i	nt
COc1c(C(=O)NNC(=O)c2ccccc2Cl)csc1Br	3.5µM	21µM	?	?	nt
Cc1nc2ccc([N+](=O)[O-])cc2nc1C	i	i	i	i	i
Cc1nc(N2CCCCC2)c2sc(=S)n(C)c2n1	i	i	i	21µM	i

Screening data from PubChem.
